# Measurements published in PubChem BioAssay (NCATS).
# Calls of active or inactive are those of the source. Calls follow the shape of the dose curve; as a rule, active = well fitted curve in the direction sought with a large enough effect; inactive = no such curve, though single readings can be large or run the other way.
# Molecular target: Alpha-galactosidase (Coffea arabica) (UniProt Q42656)
# Assay: Counterscreen for Glucocerebrosidase Inhibitors: qHTS Assay for Coffee Bean alpha-Galactosidase at pH 5.9 (AID 998)
# Conditions: coffee bean alpha-galactosidase enzyme assay; series mostly up to 76.9 µM
# Source text: NIH Chemical Genomics Center [NCGC]
# NIH Molecular Libraries Screening Centers Network [MLSCN]
# PI Name: Zheng, Wei [NIH]
# Alpha-galactosidase is a homodimeric glycoprotein that hydrolyzes the terminal alpha-galactosyl moieties from glycolipids and glycoproteins. Deficiency of this enzyme results in Fabry Disease with progressive accumulation of globotriaosylceramide and other glycosphingolipids in vascular endothelial cells that causes renal failure, myocardial infarction and stroke, and premature death in patients. It has reported that the improper folding and trafficking of alpha-galactosidase resulted from the genetic mutations may account for a significant numbers of Fabry patients. […] We optimized this coffee bean alpha-galactosidase assay in 1536-well plate format as a counter-screen assay for identifying the selective small molecule inhibitors of other lysosomal enzymes.
# NCGC Assay Protocol Summary:
# This is a fluorogenic enzyme assay with 4-Methylumbelliferyl alpha-D-galactopyranoside as the substrate and green coffee bean […] (from Sigma-Aldrich) as the enzyme preparation. Upon the hydrolysis of this fluorogenic substrate, the resulting product, […]. 4-Methyllumbelliferone, can be excited at 365 nm and emits at 440 nm which can be detected by a standard fluorescence plate reader. Data were normalized to the controls for basal activity (without enzyme) and 100% activity (with enzyme). In the AC50 values were determined from concentration-response data modeled with the standard Hill equation.
# Assay buffer: 50 mM citric acid, 0.005% Tween-20, pH 5.9. (pH 5.9 is an optimal condition for this enzyme assay.)
# 1536-well assay protocol for the coffee bean alpha-galactosidase:
# (1) Add 2 ul/well of enzyme (2 nM final)
# (2) Add 23 nL compounds in DMSO solution. The final titration was 0.7 nM to 77 uM.
# (3) Add 1 ul of substrate (80 uM final)
# (4) Incubate at room temperature for 20 min.
# (5) Add 2 ul stop solution (1M NaOH and 1M Glycine mixture, pH 10)
# (6) Detect the assay plate in a ViewLux plate reader (PerkinElmer) with Ex=365 nm and Em=440nm.
# Keywords: Alpha-galactosidase, Fabry Disease, pharmacological chaperone, chaperone therapy, high throughput screening, alpha-galactosidase inhibitor, MLSMR, MLSCN, NIH Roadmap, qHTS and NCGC
# Alpha-galactosidase (Coffea arabica), sequence (Q42656 whole entry, looked up): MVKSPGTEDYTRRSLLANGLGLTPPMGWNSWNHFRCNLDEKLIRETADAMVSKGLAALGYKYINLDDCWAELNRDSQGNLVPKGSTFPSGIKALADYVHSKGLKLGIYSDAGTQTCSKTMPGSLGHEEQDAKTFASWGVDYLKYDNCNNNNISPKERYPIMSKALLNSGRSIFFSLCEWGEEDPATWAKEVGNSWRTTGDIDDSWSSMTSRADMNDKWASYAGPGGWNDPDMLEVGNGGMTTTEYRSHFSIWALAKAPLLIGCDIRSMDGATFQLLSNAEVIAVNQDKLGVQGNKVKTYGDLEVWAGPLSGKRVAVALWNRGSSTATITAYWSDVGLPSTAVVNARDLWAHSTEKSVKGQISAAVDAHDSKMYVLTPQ
row,SMILES,outcome
1,S=C(S)N1CCCC1,inactive
2,CCCCN1C2CCC1CC(OC(c1ccc(F)cc1)c1ccc(F)cc1)C2 (stereo not drawn),inactive
3,CCc1c(C(=O)OC)ncc2[nH]c3cc(OC)c(OC)cc3c12,inactive
4,O=C(OC1CCN(CCCl)CC1)C(c1ccccc1)c1ccccc1,inactive
5,CCCCCCC(C)(C)c1ccc([C@@H]2C[C@H](O)CC[C@@H]2CCCO)c(O)c1,inactive
6,C[C@H](NC(C)(C)C)C(=O)c1cccc(Cl)c1,inactive
7,NC[C@H](O)c1ccc(O)cc1,inactive
8,CNC(=O)Oc1ccc2c(c1)[C@@]1(C)CCN(C)[C@@H]1N2C,inactive
9,C[C@]12CC[C@H](O)C[C@@H]1CC[C@H]1[C@H]2CC[C@]2(C)C(=O)CC[C@@H]12,inactive
10,COc1ccc2c(c1OC)C(=O)O[C@H]2[C@H]1c2cc3c(cc2CCN1C)OCO3,inactive
11,CCCN(CCC)C(=O)Cc1c(-c2ccc(Cl)cc2)nc2c(Cl)cc(Cl)cn12,inactive
12,COc1ccc(OC)c([C@H](O)[C@H](C)N)c1,inactive
13,N#C/C(=C\c1ccc(O)c(O)c1)C(N)=S,inactive
14,CC(C)N(CC[C@@](C(N)=O)(c1ccccc1)c1ccccn1)C(C)C,inactive
15,CS(=N)(=O)CC[C@@H](N)C(=O)O (stereo partly drawn),inactive
16,NCC#Cc1ccccc1,inactive
17,C#CCN(C)[C@@H](C)Cc1ccccc1,inactive

row,SMILES,outcome
1,CC[C@@]1(c2ccc(N)cc2)CCC(=O)NC1=O,inactive
2,C[C@@](Cc1ccc(O)c(O)c1)(NN)C(=O)O,inactive
3,C[C@H]1OC[C@@H](C[N+](C)(C)C)O1,inactive
4,CN1CC[C@]2(C)c3cc(O)ccc3N(C)[C@@H]12,inactive
5,CC(C)=CCC/C(C)=C/CC/C(C)=C/CSc1ccccc1C(=O)O,inactive
6,CC[N+](C)(C)Cc1ccccc1Br,inactive
7,Cc1cc(N)c2ccccc2[n+]1CCCCCCCCCC[n+]1c(C)cc(N)c2ccccc21,inactive
8,COc1cc(C=C(C#N)C#N)cc(O)c1O,inactive
9,C[N+]1(C)[C@@H]2CC[C@H]1CC(OC(=O)[C@@H](CO)c1ccccc1)C2 (stereo partly drawn),inactive
10,COc1cc(OC)c(/C=C2/C(=O)Nc3ccccc32)c(OC)c1,inactive
11,CN(CCOc1ccc(C[C@H](Nc2ccccc2C(=O)c2ccccc2)C(=O)O)cc1)c1ccccn1,inactive
12,CC[C@H]1C(=O)OC[C@H]1Cc1cncn1C,inactive
13,CC(C)C[C@H]1C(=O)N2CCC[C@@H]2[C@]2(O)O[C@](NC(=O)[C@H]3C=C4c5cccc6[nH]c(Br)c(c56)C[C@H]4N(C)C3)(C(C)C)C(=O)N12,inactive
14,NNCc1cccc(O)c1,inactive
15,COc1cc([C@H]2c3cc4c(cc3[C@@H](O)[C@@H]3COC(=O)[C@H]23)OCO4)cc(OC)c1OC,inactive
16,NC(N)=NN=Cc1c(Cl)cccc1Cl,inactive
